RPL19A TOR yeast = RPL19A-GFP expression modulators in yeast, primary screen, cell-based, S. cerevisiae, multiplex flow cytometry, MLPCN; S. cerevisiae RPL19A-GFP strain, 3 h; stronger effect = lower value; percent response vs DMSO, % at 10 µM; hit rate 0.3% among 330,000; AID 2025, 2009;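 active = percent response vs DMSO below 50%; inconclusive = fewer than 70 events counted for the yeast strain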;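 note: median channel GFP fluorescence of the barcoded RPL19A-GFP strain; lower means less RPL19A-GFP as with rapamycin TOR inhibition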
AGP1 TOR yeast = modulators of AGP1-GFP expression in yeast TOR pathway, primary screen, cell-based, multiplex flow cytometry, S. cerevisiae, MLPCN library | 3 h; GFP as percent of DMSO wells | GFP response vs DMSO, % at 10 µM | hit rate 0.02% among 320,000 | AID 2066, 2009;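 active = GFP response relative to DMSO above a set limit, near screen average plus 3 SD, cut at about 150% in these data; inconclusive = fewer than 70 cells counted for the yeast strain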;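 note: median GFP channel fluorescence of the gated AGP1 strain per well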
MEP2-GFP yeast = modulators of MEP2-GFP levels in yeast, primary screen, S. cerevisiae, multiplex flow cytometry, MLPCN library; S. cerevisiae MEP2-GFP strain, 3 h; 100% = DMSO control level; GFP response vs DMSO, % at 10 µM; hit rate 0.51% among 330,000;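 active = GFP response versus DMSO above a set limit, roughly screen mean plus 3 SD, cut at about 180% in these data; inconclusive = fewer than 70 cells counted for a yeast strain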;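 note: median GFP fluorescence of the barcode-gated MEP2-GFP cells per well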
CIT2 TOR yeast = modulators of CIT2-GFP expression in yeast, primary screen, S. cerevisiae, GFP fusion, multiplex flow cytometry, MLPCN library; hit rate 0.065% among 320,000; AID 2029, 2009; S. cerevisiae CIT2-GFP strain, 3 h; 100 means same as DMSO wells; GFP response vs DMSO, % at 10 µM;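 active = GFP response relative to DMSO above a set limit, near the screen mean plus 3 SD, cut at about 150% in these data; inconclusive = Fewer than 70 cells measured for a yeast strain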;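 note: ratio of well median GFP fluorescence to mean of DMSO wells on the plate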
Pemphigus Ab inh = inhibitors of pemphigus antibody binding to DSG3, primary screen, biochemical, bead-based, flow cytometry, scFv-GFP; hit rate 0.48% among 310,000; binding (percent of control), % at 10 µM; DSG3-coupled beads, scFv-anti-DSG3-GFP binding; stronger effect = lower value; Desmoglein-3 (Homo sapiens), P32926;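 active = binding more than 3 SD below its plate's average and above zero; inconclusive = below that plate limit but binding exactly zero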
Target sequence (P32926 whole entry, looked up): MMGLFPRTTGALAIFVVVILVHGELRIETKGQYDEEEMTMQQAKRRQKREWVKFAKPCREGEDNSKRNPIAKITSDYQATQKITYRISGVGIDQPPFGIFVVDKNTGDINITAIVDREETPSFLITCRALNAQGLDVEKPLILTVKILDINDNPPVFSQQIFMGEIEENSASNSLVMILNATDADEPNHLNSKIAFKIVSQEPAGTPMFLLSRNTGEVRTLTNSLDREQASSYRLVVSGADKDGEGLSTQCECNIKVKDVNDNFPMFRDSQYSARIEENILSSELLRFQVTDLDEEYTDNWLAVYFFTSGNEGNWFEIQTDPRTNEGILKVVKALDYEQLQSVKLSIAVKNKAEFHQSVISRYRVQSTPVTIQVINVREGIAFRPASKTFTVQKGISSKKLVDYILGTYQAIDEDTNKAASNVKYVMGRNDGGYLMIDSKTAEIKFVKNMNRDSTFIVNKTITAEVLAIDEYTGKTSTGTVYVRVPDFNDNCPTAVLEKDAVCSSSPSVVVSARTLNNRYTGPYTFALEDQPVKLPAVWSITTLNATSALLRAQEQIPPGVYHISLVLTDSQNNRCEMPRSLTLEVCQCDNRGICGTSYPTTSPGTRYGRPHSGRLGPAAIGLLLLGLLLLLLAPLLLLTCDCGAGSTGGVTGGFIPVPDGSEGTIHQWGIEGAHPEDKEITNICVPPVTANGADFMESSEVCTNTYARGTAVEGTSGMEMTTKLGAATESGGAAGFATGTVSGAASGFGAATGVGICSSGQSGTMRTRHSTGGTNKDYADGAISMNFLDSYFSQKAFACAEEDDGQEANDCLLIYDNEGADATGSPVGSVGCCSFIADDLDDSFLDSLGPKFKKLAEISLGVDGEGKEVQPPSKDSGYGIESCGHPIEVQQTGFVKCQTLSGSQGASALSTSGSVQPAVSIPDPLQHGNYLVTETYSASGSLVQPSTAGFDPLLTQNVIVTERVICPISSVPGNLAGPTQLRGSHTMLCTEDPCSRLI
LAP4 TOR yeast = modulators of LAP4-GFP expression in yeast, primary screen, S. cerevisiae, multiplex flow cytometry, MLPCN library | AID 2023, 2009 | GFP response vs DMSO, % at 10 µM | hit rate 0.34% among 320,000 | 3 h; median GFP as percent of DMSO wells;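 active = GFP response vs DMSO above a set limit, about the screen mean plus 3 SD, cut at about 150% in these data; inconclusive = under 70 cell events counted for the yeast strain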
LAP4-GFP pick2 = LAP4-GFP expression modulators in yeast, confirmation, cell-based, second cherry pick, flow cytometry; shares compounds with LAP4 TOR yeast; S. cerevisiae LAP4-GFP strain, 3 h; GFP response vs DMSO, % at 10 µM; hit rate 20% among 590; AID 2621, 2010;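 active = GFP signal as percent of the solvent control above about 150%, meaning raised reporter expression, limit read from the data; inconclusive = fewer than 70 cells counted in the well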
MEP2-GFP pick2 = modulators of MEP2-GFP levels in yeast, confirmation, S. cerevisiae, flow cytometry GFP, second cherry picks | AID 2622, 2010 | shares compounds with LAP4 TOR yeast | GFP response vs DMSO, % at 10 µM | S. cerevisiae MEP2-GFP strain, 3 h | hit rate 10% among 590;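 active = GFP signal above 150% of the solvent control wells, that is a rise of more than half; inconclusive = fewer than 70 yeast cells counted in the well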;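 note: median channel GFP fluorescence of all gated yeast cells per well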
RPL19A GFP CP2 = RPL19A-GFP modulators in TOR pathway yeast, confirmation, cell-based, S. cerevisiae, flow cytometry, second cherry pick; shares compounds with LAP4 TOR yeast; S. cerevisiae RPL19A-GFP strain, 3 h; stronger effect = lower value; 100% means same as DMSO wells; GFP response vs DMSO, % at 10 µM; hit rate 3% among 590; AID 2623, 2010;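 active = under 65% GFP response relative to DMSO; inconclusive = yeast strain with under 70 measured events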;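 note: median GFP channel fluorescence per well over the all cells gate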
CIT2-GFP pick2 = modulators of CIT2-GFP expression in yeast, confirmation, flow cytometry, second cherry pick, single plex; shares compounds with LAP4 TOR yeast; S. cerevisiae CIT2-GFP strain, 3 h; DMSO control wells read 100%; GFP response vs DMSO, % at 10 µM; hit rate 8% among 590;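 active = GFP response vs DMSO above about 150%, limit read from the data; inconclusive = fewer than 70 events counted for a yeast strain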;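 note: median green fluorescence per well over all gated yeast cells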
AGP1 GFP CP2 = AGP1-GFP expression modulators, hit retest, confirmation, cell-based, flow cytometry, S. cerevisiae, cherry pick set 2. shares compounds with LAP4 TOR yeast. S. cerevisiae AGP1-GFP strain, 3 h. percent response vs DMSO, % at 10 µM. 590 tested, under 10 active. AID 2643, 2010;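 active = over 150 percent of DMSO response; inconclusive = yeast strain measured with under 70 events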;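 note: median GFP channel fluorescence over all cells without mother daughter split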
s288c autofluor = compound autofluorescence in yeast s288c, dose response, artefact control for yeast TOR pathway GFP screen, s288c strain. shares compounds with LAP4 TOR yeast. fluorescence change (kMESF span) at 33 µM. 610 tested, under 10 active. AID 2757, 2010. S. cerevisiae s288c, 520 nm autofluorescence, flow cytometry, 3 h; stronger effect = higher value; zero means same as solvent-only cells;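 active = fluorescence span over the dose series, or activity score, above about 33, limit read from the data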
s288c autofl DR = autofluorescence of compounds in yeast s288c, dose response, artefact control for yeast TOR pathway GFP screen, primary hits, KU SAR, s288c parental; shares compounds with LAP4 TOR yeast; fluorescence change (span) at 33 µM; 110 tested, under 10 active; S. cerevisiae s288c parental, compound autofluorescence, flow cytometry, 3 h;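 active = fluorescence change span, or the activity score built from it, above 25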
TORC1 bypass = wild-type yeast growth inhibition sparing TORC1 bypass cells, mechanism study for yeast TOR pathway GFP screen, BY4741 wild type, TORC1 bypass strain; shares compounds with LAP4 TOR yeast; S. cerevisiae BY4741 spot growth rating, 48-72 h; stronger effect = lower value; growth rating (0-3) at 30 µM; 120 tested, under 10 active; AID 504456, 2011;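 active = growth rating at most 1 for wild type yeast while the TORC1 bypass strain still grows fully, rated 3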
Large screens that a line does not name were inactive (follow-up assays come after a bar, where shown); [ ] = dose if it differs, or a comment. Only some compounds are listed: those with a hit (about 1.2% of all), similar ones and a draw of the others.

O=C1NC[C@H](c2ccccc2)OC(=O)[C@H](Cc2ccc(F)cc2)C/C=C\C[C@H]1CC(=O)N(CCO)Cc1ccccc1	none
Cc1ccc(S(=O)(=O)c2ncccc2[N+](=O)[O-])cc1	LAP4 TOR yeast 199.4 | s288c autofluor inactive | s288c autofl DR inactive | TORC1 bypass inactive
CNc1nc(N)cc(Nc2cccc(Cl)c2)n1	none (no result: RPL19A TOR yeast, AGP1 TOR yeast, MEP2-GFP yeast, CIT2 TOR yeast, Pemphigus Ab inh, LAP4 TOR yeast) | TORC1 bypass inactive
C#CCOc1c(Cl)cc(C2C3=C(CCCC3=O)N(CC(=O)O)C3=C2C(=O)CCC3)cc1OC	none | LAP4-GFP pick2 inactive | MEP2-GFP pick2 inactive | RPL19A GFP CP2 inactive | CIT2-GFP pick2 inactive | AGP1 GFP CP2 inactive
CCc1ccc(-c2nc(SCC(=O)N(CC)C3CCS(=O)(=O)C3)n[nH]2)cc1 (configuration not stated)	none
COC(=O)c1cc(/C=C/c2ccccc2)[nH]n1	none
CC(C)NC(=O)c1ccccc1N(Cc1ccccc1)S(C)(=O)=O	none (no result: Pemphigus Ab inh)
O=C(Nc1nc(-c2ccccn2)cs1)C1COc2ccccc2O1 (configuration not stated)	LAP4 TOR yeast 162 | LAP4-GFP pick2 inactive | MEP2-GFP pick2 inactive | RPL19A GFP CP2 inactive | CIT2-GFP pick2 inactive | AGP1 GFP CP2 inactive | s288c autofluor inactive | s288c autofl DR inactive | TORC1 bypass inactive
O=c1cc(CSc2ccc(Cl)cc2)nc(-c2ccccn2)[nH]1	LAP4 TOR yeast 211.2 | LAP4-GFP pick2 263.5 | MEP2-GFP pick2 169.4 | RPL19A GFP CP2 inactive | CIT2-GFP pick2 inactive | AGP1 GFP CP2 inactive | s288c autofluor inactive | s288c autofl DR inactive | TORC1 bypass inactive
CCc1cccc(NC(=O)c2ccc(CNc3c(N4CCCC4)c(=O)c3=O)cc2)c1	none
CCn1c(=O)c([N+](=O)[O-])c(NCc2ccco2)c2ccccc21	LAP4 TOR yeast 201[may fluoresce green] | LAP4-GFP pick2 inactive | MEP2-GFP pick2 inactive | RPL19A GFP CP2 inactive | CIT2-GFP pick2 inactive | AGP1 GFP CP2 inactive
COc1cccc(-n2nnnc2SCC(=O)Nc2ccccc2OC)c1	none
COc1cccc2c(=O)c(C(=O)NCc3cccs3)c[nH]c12	none | LAP4-GFP pick2 inactive | MEP2-GFP pick2 inactive | RPL19A GFP CP2 inactive | CIT2-GFP pick2 inactive | AGP1 GFP CP2 inactive | s288c autofluor inactive
O=C(Nc1nc(-c2ccccc2)cs1)c1ccco1	none
CC(=O)SC(C[N+](=O)[O-])c1cn(C(C)=O)c2ccccc12 (configuration not stated)	LAP4 TOR yeast 229 | s288c autofluor inactive | s288c autofl DR inactive | TORC1 bypass inactive
O=C(NNC(=O)c1sccc1-n1cccc1)c1cccc(Cl)c1	LAP4 TOR yeast 203 | LAP4-GFP pick2 inactive | MEP2-GFP pick2 inactive | RPL19A GFP CP2 inactive | CIT2-GFP pick2 inactive | AGP1 GFP CP2 inactive
COc1ccccc1CNC(=O)Cn1cnnn1	none
O=C(Nc1cccc(C(F)(F)F)c1)Oc1ccc(Cl)c2cccnc12	LAP4 TOR yeast 201.5 | s288c autofluor inactive
COc1ccc(CC(C)NCC(O)c2ccc(O)c(NC=O)c2)cc1 (configuration not stated)	none (no result: RPL19A TOR yeast, AGP1 TOR yeast, MEP2-GFP yeast, CIT2 TOR yeast, LAP4 TOR yeast)
CCc1cc(C(=O)Nc2nc(-c3ccccn3)cs2)sc1C	LAP4 TOR yeast 208 (no result: Pemphigus Ab inh) | LAP4-GFP pick2 156 | MEP2-GFP pick2 inactive | RPL19A GFP CP2 inactive | CIT2-GFP pick2 inactive | AGP1 GFP CP2 inactive | s288c autofluor inactive
CC1C(=O)CCN(C(C)(C)C)C1C (configuration not stated)	none
COc1cc(/C=C2\CC/C(=C\c3cc(OC)c(O)c(OC)c3)C2=O)cc(OC)c1O	MEP2-GFP yeast 184 | LAP4-GFP pick2 inactive | MEP2-GFP pick2 inactive | RPL19A GFP CP2 inactive | CIT2-GFP pick2 165 | AGP1 GFP CP2 inactive | s288c autofluor inactive
Cc1nc(N2CCCCC2)[nH]c(=O)c1CN(C)N=O	none (no result: RPL19A TOR yeast, AGP1 TOR yeast, MEP2-GFP yeast, CIT2 TOR yeast, LAP4 TOR yeast)
COc1cc(/C=C/c2ccc3c(Br)cc(Br)c(O)c3n2)ccc1O	LAP4 TOR yeast 164 | s288c autofluor inactive
COc1ccc(NS(=O)(=O)c2cc3c(cc2C)N(C(C)=O)CCO3)c(OC)c1	none
CC(=O)OCCN1C(=O)c2cccc3cc([N+](=O)[O-])cc(c23)C1=O	none (no result: Pemphigus Ab inh)

Screening data: PubChem, NMMLSC
